PubChem BioAssay AID811 (The Scripps Research Institute Molecular Screening Center, 2007)
The campaign covered roughly 16,000 compounds. About 10 (0.06%) were called active. Rule as the data show it: active = inhibition above about 45%; inactive = the rest. The entries come from a sample that favours actives as a whole.

These molecules were tested against Toll-like receptor 4 (Homo sapiens) (UniProt O00206) (assay: inhibitors of human TLR4-MyD88 binding (AID 811)). Conditions: Cell-based TLR4-MyD88 binding inhibition assay; at 10 µM; hits give high values.
Sequence of Toll-like receptor 4 (Homo sapiens) (O00206 whole entry, looked up): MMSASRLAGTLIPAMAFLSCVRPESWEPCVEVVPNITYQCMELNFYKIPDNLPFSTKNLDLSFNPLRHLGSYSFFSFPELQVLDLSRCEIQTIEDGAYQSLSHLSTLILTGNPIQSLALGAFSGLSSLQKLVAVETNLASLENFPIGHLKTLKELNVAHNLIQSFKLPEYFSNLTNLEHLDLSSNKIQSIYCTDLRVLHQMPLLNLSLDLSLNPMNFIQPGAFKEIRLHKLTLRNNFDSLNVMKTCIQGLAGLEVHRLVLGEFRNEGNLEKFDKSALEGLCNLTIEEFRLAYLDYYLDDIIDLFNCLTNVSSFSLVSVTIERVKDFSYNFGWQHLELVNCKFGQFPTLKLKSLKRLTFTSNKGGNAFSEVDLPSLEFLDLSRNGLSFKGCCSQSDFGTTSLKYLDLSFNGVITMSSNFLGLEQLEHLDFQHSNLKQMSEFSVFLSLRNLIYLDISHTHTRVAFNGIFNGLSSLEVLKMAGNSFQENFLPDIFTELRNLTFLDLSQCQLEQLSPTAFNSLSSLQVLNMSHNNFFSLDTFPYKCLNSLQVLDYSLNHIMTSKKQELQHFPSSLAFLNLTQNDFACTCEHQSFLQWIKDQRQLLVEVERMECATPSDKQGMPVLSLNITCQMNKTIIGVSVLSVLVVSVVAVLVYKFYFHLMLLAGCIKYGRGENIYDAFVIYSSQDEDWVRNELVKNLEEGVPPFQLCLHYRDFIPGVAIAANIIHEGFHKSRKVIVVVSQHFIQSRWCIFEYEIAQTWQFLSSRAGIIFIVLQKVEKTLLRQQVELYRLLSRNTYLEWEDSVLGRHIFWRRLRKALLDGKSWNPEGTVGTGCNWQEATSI

Compound | inhibition
CCOC(=O)c1cc(CC)sc1NC(=O)c1cccc(C(F)(F)F)c1 | 1.92% (inactive)
COc1ccc(/C=N/Nc2nc(C)cc(=O)[nH]2)c(OC)c1 | -3.66% (inactive)
O=C(/C=C/c1cccc2ccccc12)N1CCCCC1 | 2.1% (inactive)
N#C/C(=C\c1ccsc1Sc1ccc(Cl)cc1)S(=O)(=O)c1ccc(Cl)cc1 | -3.72% (inactive)
CCOC(=O)CNC(=O)c1ccc(-c2cccc([N+](=O)[O-])c2)o1 | 2.51% (inactive)
CC1=NCCNC(C)=C1N1CCOCC1 | 2.33% (inactive)
O=C(NNc1ccccc1C(F)(F)F)NS(=O)(=O)c1ccc(Cl)cc1 | 2.98% (inactive)
CCOC(=O)Cn1cc(Cl)ccc1=O | -0.56% (inactive)
CCOCCOCCN(CC)c1ccc(N=Nc2c(C#N)cc([N+](=O)[O-])cc2C#N)c(NC(C)=O)c1 | -2.49% (inactive)
O=C(CSc1nc2ccccc2o1)N1CCC(n2cccc2)CC1 | -8.01% (inactive)
COc1ccc(OC)c(CCCc2cc(OC)ccc2OC)c1 | -1.32% (inactive)
O=C(Nc1ccccc1C(=O)NCc1c(F)cccc1Cl)c1ccccc1Cl | 2.65% (inactive)
Cc1nc2sc(-c3ccccc3)cc2c(=O)o1 | 4.05% (inactive)
N/C(Cc1ccc(F)cc1F)=N\OC(=O)c1cccc(C(F)(F)F)c1 | 2.07% (inactive)
COc1ccccc1NC(=O)c1ccc(C#Cc2ccccc2)o1 | -2.2% (inactive)
CCOc1ccc(C(N)=O)c(SCC(=O)O)c1 | -4.29% (inactive)
Cc1ccc(N=C2SC3(CC3)C(=O)N2c2ccc(C)cc2)cc1 | -5.53% (inactive)
Cc1c(C)c(C)c(CSC(=N)CC#N)c(C)c1C | 1.02% (inactive)
CCN(CCN1C(=O)CCC1=O)c1cccc(NC(C)=O)c1 | -4.21% (inactive)
O=c1oc2c3ccccc3c3oc(=O)sc3c2s1 | 50.3% (active)
FC(F)(F)c1ccc(Cl)c(NC(=S)NN=C2CCCCCC2)c1 | 0.56% (inactive)
NS(=O)(=O)c1cccc(NC(=O)c2ccccc2)c1 | 2.32% (inactive)
CCOC(=O)C1=C(C)NC(=O)NC1c1ccc(-c2cccc([N+](=O)[O-])c2)o1 (centres undefined) | -3.21% (inactive)
Cn1cccc1-c1n[nH]c(=S)n1-c1ccc(Cl)cc1Cl | 9.51% (inactive)
Cn1cc(C(=O)Nc2ccc(F)c(Cl)c2)c(N)n1 | -11.3% (inactive)

Compound | inhibition
C/C(=N\NC(N)=S)c1csc(-c2ccccc2)n1 | -3.92% (inactive)
CSc1nccc(-c2ccc(S(=O)(=O)n3nc(C)c(Br)c3C)s2)n1 | 2.65% (inactive)
CCc1ccnc(NS(=O)(=O)c2ccc3c(c2)OCCO3)c1 | -7.82% (inactive)
CCOc1cc(-c2cccs2)nc(N)n1 | 1.81% (inactive)
NC(=O)c1ccccc1OCCOc1ccccc1C(N)=O | -25.3% (inactive)
Clc1cncc(Cl)c1N/N=C/C1CC2C=CC1C2 (centres undefined) | 5.74% (inactive)
Cc1nnc(Sc2ccc([N+](=O)[O-])c(Sc3nnc(C)s3)n2)s1 | -6.36% (inactive)
Oc1[nH]c2ccc(F)cc2c1N=NC(=S)NC1CC2C=CC1C2 (centres undefined) | -1.4% (inactive)
CC(C)(C)c1ccc(C(=O)CC(N)=O)cc1 | -4.12% (inactive)
CC(C)(C)C(=O)OCC(N)=S | -7.02% (inactive)
NC(=NC(=O)CCn1c(=O)oc2ccccc21)c1cc(Cl)cc(Cl)c1 | -2.8% (inactive)
O=C(Nc1ccc(OCc2ccccc2)cc1)Nc1ccc2c(c1)C(=O)OC2 | -6.75% (inactive)
Oc1ccc(-n2cncn2)cc1 | -7.43% (inactive)
CSc1nc(N/C=C(\C#N)C(=O)c2cccs2)n2nc(C)cc2n1 | -2.59% (inactive)
CN(C)c1cc(-c2cc(Cl)sc2Cl)oc(=O)c1Cl | -4.82% (inactive)
O=C(Oc1ccccc1N1CCCCC1)c1sc2ccccc2c1Cl | 4.69% (inactive)
FC(F)(F)c1cccc(NC(=S)NNc2nccc(C(F)(F)F)n2)c1 | 14.4% (inactive)
FC(F)(F)c1csc(N/N=C/c2ccccc2Cl)n1 | -1.14% (inactive)
NS(=O)(=O)c1cc(Br)ccc1I | -0.48% (inactive)
Cc1c(S(=O)(=O)c2ccc(Cl)cc2)csc1C(=O)Nc1ccc2c(c1)OCCO2 | -2.01% (inactive)
CC(=O)c1ccc(C#Cc2ccccc2)cc1 | -5.26% (inactive)
NC(=O)c1cccc2c1OCCO2 | 10.1% (inactive)
Cc1noc(C)c1S(=O)(=O)Nc1cc(C(F)(F)F)ccc1N1CCOCC1 | 3.25% (inactive)
N#Cc1cccnc1NNC(=O)c1ccccc1C(=O)O | 4.06% (inactive)
O=C(Nc1ccc(I)cc1Cl)C(=S)NCc1cccs1 | 3.66% (inactive)

Compound | inhibition
Cc1cc(NCc2cccnc2)no1 | -4.99% (inactive)
CCCN(CCC)S(=O)(=O)c1ccc(C(=O)O/N=C(\C)c2ccccc2O)cc1 | 0.96% (inactive)
O=[N+]([O-])c1ccc(N2CCC2)cc1 | 8.05% (inactive)
N#Cc1nc(-c2ccccc2)c(-c2ccccc2)nc1C#N | 9.3% (inactive)
COc1ccc(OCCC(=O)NNC(=S)Nc2cc(Cl)ccc2Cl)cc1 | -3.16% (inactive)
c1csc(-c2ccc(-c3ccon3)s2)c1 | -1.22% (inactive)
Cc1ccc(C(=O)N2CCN(c3cccc4[nH]ccc34)CC2)cc1 | -3.77% (inactive)
COc1ccc(-c2csc(-c3cc(C)on3)n2)cc1 | 7.05% (inactive)
COC(=O)CCN1CCc2cc(N=Nc3ccc(C(F)(F)F)cc3)ccc21 | 3.28% (inactive)
NC(=O)c1c(C(F)(F)F)cc(C(F)(F)F)cc1C(F)(F)F | -6.47% (inactive)
N#Cc1c(N)nc2c3c1NC(O)(c1ccccc1)C(C#N)C3c1cc(Cl)ccc1O2 (centres undefined) | -1.34% (inactive)
O=C(Nc1ccccc1N1CCOCC1)C1CCN(c2nccc(C(F)(F)F)n2)CC1 | 1.1% (inactive)
CN(C)c1cccc2c1c(NC(=O)Nc1ccc(OCc3ccccc3)cc1)nn2C | -5.12% (inactive)
CCc1cnc(NS(=O)(=O)c2cc(Cl)sc2Cl)nc1-c1c(F)cccc1F | -8.06% (inactive)
Cn1cc(C(=O)c2ccc(Cl)cc2)cc1/C=C(\C#N)S(=O)(=O)c1ccc(C(F)(F)F)cn1 | -4.67% (inactive)
COc1ccc(COCC(O)CN2CCN(c3ccc(C(F)(F)F)cn3)CC2)cc1 (centres undefined) | -3.92% (inactive)
COc1cccc(OCc2ccccc2)c1C#N | -5% (inactive)
O=c1cc(-c2ccccc2)sc2ccc(Cl)cc12 | 5.03% (inactive)
CCOC(=O)c1cnc2c(S(=O)(=O)C(C)C)csc2c1Sc1cccc(Cl)c1 | -1.87% (inactive)
CCOC(=O)CNC(=O)CCc1cc(OC)c(OC)c(OC)c1 | -5.89% (inactive)
O=C(NNC(=S)Nc1ccc(S(=O)(=O)N2CCCCC2)cc1)c1ccncc1 | 7.23% (inactive)
C=CCn1c(SCC(=O)Nc2nnc(-c3cccs3)s2)nnc1-c1ccco1 | -3.96% (inactive)
N/C(=N\OC(=O)c1ccc([N+](=O)[O-])o1)c1ccc(OCc2ccc(Cl)cc2)c(Cl)c1 | -0.21% (inactive)
Cc1ccccc1C(=O)NNC(=O)c1ccccc1C1=NCCCN1 | 4.96% (inactive)
CC(=O)c1nnc2cc(C)nn2c1C | 3.88% (inactive)

Compound | inhibition
O=C(O)c1onc2ccccc12 | -3.17% (inactive)
Cc1nnsc1C(=O)N/N=C/c1ccccc1Cl | -4.11% (inactive)
CN(C(=O)Nc1ccc(Cl)cc1)n1cnc2ccccc2c1=O | -8.6% (inactive)
CNC(=O)c1ccccc1I | -1.84% (inactive)
CCOC(=O)c1nnc2c(Br)c(C)nn2c1C | 0.26% (inactive)
N#Cc1nccnc1N1CCN(c2ccccc2)CC1 | 10.5% (inactive)
CCOC(=O)c1ccc2nc(C(F)(F)F)cc(N3CCN(Cc4ccccc4)CC3)c2c1 | 3.69% (inactive)
Cc1cc(S(=O)(=O)Oc2ccc(OCc3ccccc3)cc2)c(C)cc1Cl | 9.02% (inactive)
CCCN(CCC)S(=O)(=O)c1ccc(C(=O)NNC(=O)c2cc(OC)c(OC)c(OC)c2)cc1 | -4.25% (inactive)
CC(C)S(=O)(=O)/C(C#N)=C/NN1CCOCC1 | -3.92% (inactive)
CC(=O)Nc1ccc(/C(N)=N/O)cc1 | 1.86% (inactive)
COC(=O)c1cnc(N2CCCN(C(=O)C3COc4ccccc4O3)CC2)nc1C(F)(F)F (centres undefined) | -1.67% (inactive)
Nc1c(-c2nnc(SCC(=O)c3ccccc3)o2)cnn1-c1ccccc1 | -5.52% (inactive)
Cc1noc(C)c1S(=O)(=O)N1CCN(C2c3ccccc3-c3ccccc32)CC1 | -0.47% (inactive)
N#CCc1ccc(OC(=O)c2cccnc2)cc1 | -3.47% (inactive)
CS(=O)(=O)c1ccc(C(=O)Nc2cccc(Cl)c2)cc1 | -0.58% (inactive)
CS/C(=N\S(=O)(=O)c1ccccc1)NNc1ccccc1 | -1.96% (inactive)
CC1(C)CC(=O)C=C(N2CCOCC2)C1 | -0.03% (inactive)
O=c1[nH]c2cc(Cl)c(Cl)cc2n1-c1ccncc1 | -5.56% (inactive)
N/N=c1/nc2sccn2c2ncccc12 | -0.03% (inactive)
O=[N+]([O-])c1ccc2c(c1)CCN2S(=O)(=O)c1ccccc1 | -5.05% (inactive)
CCOC(=O)Cc1nnc(-c2ccc(Cl)cc2)o1 | -0.7% (inactive)
Cc1onc(-c2ccccc2)c1CNS(=O)(=O)c1ccc(-c2ccccn2)s1 | -0.5% (inactive)
CCOC(=O)c1cc(Sc2ccccc2N)cc(C(=O)OCC)n1 | -13.8% (inactive)
